Source: PubChem BioAssay AID2018 (Sanford-Burnham Center for Chemical Genomics, 2009)
About 600 (50%) of roughly 1,200 compounds were called active. So high a share suggests a set chosen from earlier hits. This is one part of the list. Entries with a potency or affinity are not part of this list. Values without a mark were called inactive. No stated cut-off is given here; in the data, active means inhibition above about 42%; inactive means the rest.

Target: SUMO-conjugating enzyme UBC9 (Homo sapiens) (UniProt P63279)
Sequence (P63279 whole entry, looked up): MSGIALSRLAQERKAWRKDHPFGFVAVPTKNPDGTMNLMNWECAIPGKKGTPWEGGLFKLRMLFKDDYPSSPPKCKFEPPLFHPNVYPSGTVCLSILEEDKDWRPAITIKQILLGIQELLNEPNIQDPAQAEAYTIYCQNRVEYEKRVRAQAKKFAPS
Test: blockers of UBC9-mediated SUMO conjugation – biochemical, AlphaScreen, SUMOylation inhibitor project, confirmation (AID 2018)
Details: AlphaScreen in vitro SUMOylation assay; at 35 µM; active compounds read high

| Structure (SMILES) | inhibition |
| --- | --- |
| COc1ccc(-c2cc(C(F)(F)F)n3ncc(C(=O)NCc4ccco4)c3n2)cc1 | 32.4% |
| COc1ccc(-n2nc3cc(C)c(N)c(Br)c3n2)cc1 | 18.3% |
| S=C(Nc1ccc(Cl)cc1)Nc1cccc2cnccc12 | 42.2% (active) |
| CN(CCC#N)C(=O)COC(=O)c1c2c(nc3ccccc13)/C(=C/c1ccco1)CC2 | 43.2% (active) |
| O=C(Nc1ccc(-n2nncc2-c2ccco2)cc1)c1cc2ccccc2oc1=O | 35.2% |
| O=C(O)c1ccc(N2N=C(c3ccccc3)CC2c2ccccc2)cc1 (stereo not drawn) | -14.9% |
| Fc1ccc(NC(=S)Nc2cccc3cnccc23)cc1 | 9.9% |
| CSc1ccc(-c2cc(=O)c3ccccc3o2)cc1 | -11% |
| O=C(c1csc(Nc2cccc3ccccc23)n1)N1CCCC1 | 19.2% |
| Oc1ccc(NC(=S)Nc2ccc(O)cc2)cc1 | 19.5% |
| CCN1C(=O)c2cccc3c(N)ccc1c23 | 50% (active) |
| COc1ccc(S(=O)(=O)C(C#N)c2nc3ccccc3nc2N2CCCCC2)cc1 (stereo not drawn) | 42.8% (active) |
| O=C(NCc1ccccc1)c1ccc2nc(-c3ccco3)c(-c3ccco3)nc2c1 | 65.7% (active) |
| S=C(Nc1cccc(Cl)c1)Nc1ccc2cn[nH]c2c1 | 7.2% |
| CC(C)N1CCC2(CC1)C(C#N)=C(N)NC(S)=C2C#N | 26% |
| Cc1c(C(=O)c2ccc(F)cc2F)c2ccccn2c1CCC#N | 15.4% |
| Cc1nn(CC(=O)Nc2ccc(C(=O)N(C)C)cc2)c(=O)c2ccccc12 | -3.7% |
| CC1CCCCC1NC(=O)c1cc2c(=O)n3ccccc3nc2n1C (stereo not drawn) | -8.7% |
| COc1ccc(C(=O)N2CCC(O)(c3ccc(F)cc3)CC2)cc1OC | -18.3% |
| N#CCCN(Cc1cccnc1)C(=S)NC1CC2C=CC1C2 (stereo not drawn) | -4.1% |
| Nc1c(Cl)cc(NC(=O)c2ccccc2C(=O)O)cc1Br | 8% |
| CCCCCCCC1(C)NC(=O)N(CC(=O)Nc2cc(C)on2)C1=O (stereo not drawn) | 2.5% |
| CCC(=O)c1ccccc1OCCSc1nc(C)cc(=O)[nH]1 | 10.6% |
| Cc1ccc(C(=O)Nc2ccccc2C(=O)N2CCN(c3ccccc3)CC2)cc1 | -27.1% |
| O=C(O)CCCN1C(=O)/C(=C/C=C/c2ccco2)SC1=S | 100% (active) |
| COCCn1c(N)c(C(=O)OCc2ccccc2)c2nc3ccccc3nc21 | -26.1% |

| Structure (SMILES) | inhibition |
| --- | --- |
| CCCCCCC(C)OC(=O)c1ccccc1C(=O)O (stereo not drawn) | 10.7% |
| NC(=O)CC(NC(=O)Cc1ccc(Br)cc1)c1ccc(NCCOc2ccccc2)c([N+](=O)[O-])c1 (stereo not drawn) | 10.7% |
| NC(=O)c1sc2nc(-c3ccco3)ccc2c1N | 20% |
| COc1ccc(-n2c(N)c(C(=O)NCC3CCCO3)c3nc4ccccc4nc32)c(OC)c1 (stereo not drawn) | -13.9% |
| O=C(CSc1ncccn1)NCc1ccc2c(c1)OCO2 | -9.4% |
| N#Cc1cc2ccc(N3CCOCC3)cc2cc1C#N | -11.7% |
| S=c1[nH]nc(-c2cc(-c3ccco3)[nH]n2)n1-c1ccccc1Cl | 96.5% (active) |
| Nc1ccc2nn(-c3cccc4ccccc34)nc2c1 | 43.5% (active) |
| C#CCOc1ccc(/C=C2/C(=O)N(c3cccc(C(=O)O)c3)N=C2C)cc1OC | 55.9% (active) |
| Cc1cc2c(NC(=O)Nc3ccc(C(C)(C)C)cc3)cccc2nn1 | 15.3% |
| Cc1[nH][nH]c(=O)c1C(c1ccc(-c2ccc(Cl)cc2)o1)c1c(C)[nH][nH]c1=O | 66.7% (active) |
| COn1c(C)c(C)c2c3nonc3ccc21 | 19.1% |
| S=C(Nc1ccc2nc(-c3ccccn3)c(-c3ccccn3)nc2c1)N1CCOCC1 | 3.8% |
| O=C(COC(=O)c1cc(-c2cccs2)nc2ccccc12)NCc1ccco1 | 7.3% |
| CCCCCC(=O)Nc1ccc(-c2cn3cccnc3n2)cc1 | 10.6% |
| CCOC(=O)N1CCN(C2=C(NS(=O)(=O)c3ccc(NC(C)=O)cc3)C(=O)c3ccccc3C2=O)CC1 | 53.7% (active) |
| Cc1ccc(NC(=S)Nc2cccc3cnccc23)cc1C | 31.1% |
| O=C(O)c1cc(-c2ccco2)nn1-c1ccc(Cl)cc1 | 54.7% (active) |
| CC(=O)Nc1cccc(NC(=S)Nc2cccc3ccccc23)c1 | 28.9% |
| O=C(Nc1cccc2ccccc12)N1CCc2ccccc2C1 | 13.1% |
| CC(=O)Nc1ccc(-c2cn3cccnc3n2)cc1 | 5.9% |
| CN(C(=O)CSc1nnc(NCc2ccccc2)s1)C1CCS(=O)(=O)C1 (stereo not drawn) | 12.1% |
| CCC(C(=O)O)n1nnc(-c2ccc(OCc3ccccc3)c(OC)c2)n1 (stereo not drawn) | 2% |
| Oc1ccc(NCc2ccc(OCc3ccccc3)cc2)cc1 | 61.8% (active) |
| COc1ccc(-c2ccc(C(c3c(C)[nH][nH]c3=O)c3c(C)[nH][nH]c3=O)o2)c([N+](=O)[O-])c1 | 73.1% (active) |
| N#Cc1c(N(CCO)CCO)nc(N)c2c(N)nc3c(c12)CC(=O)N3CC1CCCO1 (stereo not drawn) | 26% |

| Structure (SMILES) | inhibition |
| --- | --- |
| Cc1nnc(Sc2cc(NCCO)c([N+](=O)[O-])c3nonc23)s1 | 24.5% |
| Cc1nnc(N/N=C\c2ccc(-c3ccccc3[N+](=O)[O-])o2)n1N | -4.6% |
| COCCn1c(N)c(C(=O)NCc2cccs2)c2nc3ccccc3nc21 | -23.2% |
| Cc1ccc(/C=C(\C#N)C(=O)Nc2cccc3ncccc23)o1 | 23.5% |
| Cc1ccc(/C=c2\sc3nc(-c4ccco4)nn3c2=O)o1 | 83.3% (active) |
| CC(=O)Oc1ccc2c(C)c(CC(C)O)c(=O)oc2c1 (stereo not drawn) | -6.6% |
| NC(=O)N/N=C/c1ccc2cccc(OCc3ccccc3)c2n1 | 31.5% |
| CC(C)=CCC1=C(OCC(=O)O)C(=O)c2ccccc2C1=O | 99.7% (active) |
| CCOc1c(Br)cc(/C=C2\C(=O)N(CCC#N)N=C2C)cc1OC | 8.8% |
| CCOC(=O)CCc1c(C)c(C#N)c2[nH]c3ccccc3n2c1=O | 73.9% (active) |
| CCc1ccccc1NC(=O)Nc1cccn(Cc2ccccc2F)c1=O | 2.6% |
| COc1ccc(CCn2c(N)c(C(=O)NCc3ccco3)c3nc4ccccc4nc32)cc1OC | 9.7% |
| Nc1ccccc1NC1=CC(=O)CC(c2ccco2)C1 (stereo not drawn) | 18.4% |
| CC(=O)OCCCNc1cc(SCc2ccco2)c2nonc2c1[N+](=O)[O-] | 40.6% |
| COCC(C)N1C(=O)Cc2c1nc(N)c1c(N)nc(N3CCN(c4ccccc4F)CC3)c(C#N)c21 (stereo not drawn) | 37.8% |
| Cc1ccc(-c2cc(-c3ccccc3O)nc(N/N=C/c3cccnc3)n2)cc1 | 23% |
| [O-]/C(=C(\C(=S)Nc1cccc2ccccc12)[n+]1cccc(CO)c1)c1ccc(Cl)s1 | 31.7% |
| COc1ccc2c(c1)C(C)=CC(C)(C)N2C(=O)Nc1ccccc1 | 38.7% |
| CN(C)/C=C1\Oc2ccc3ccccc3c2C1=O | -1.5% |
| CCC(=O)OCCNc1cc(Sc2nccn2C)c2nonc2c1[N+](=O)[O-] | 24.5% |
| Cc1cccn2c(=O)c3cc(C#N)c(=NC(=O)c4ccco4)n(Cc4ccco4)c3nc12 | 25.4% |
| COc1ccccc1/C=N/NC(=O)c1ccc(CN2C(=O)c3cccc4cccc2c34)cc1 | -17.1% |
| S=C(Nc1ccc2nsnc2c1)N1CCCCC1 | 18.3% |
| CC(=O)Nc1ccc(S(=O)(=O)Nc2cccn(Cc3ccc(C)cc3)c2=O)cc1 | 1.7% |
| COc1ccc(OC)c(/C=N/NC(=O)CCc2ccc(O)c(O)c2)c1 | 18.5% |
| O=C(Nc1ccc(Cl)c(Cl)c1)Nn1cnnc1 | -10.6% |

| Structure (SMILES) | inhibition |
| --- | --- |
| COCCNC(=O)Nc1ccc2nc(-c3ccco3)c(-c3ccco3)nc2c1 | 102% (active) |
| O=C(O)COc1ccccc1C(Nc1cccnc1)c1cc(Cl)c2cccnc2c1O (stereo not drawn) | 102% (active) |
| N#CC1=C(N)Oc2n[nH]c(-c3cccs3)c2C1c1cccs1 (stereo not drawn) | 33.5% |
| O=C(Nc1ccccc1)c1ccccc1CCc1ccccc1 | -9.6% |
| Cc1ccc(-n2nc(C)c3c2OC(N)=C(C#N)C3c2ccc(C)o2)cc1 (stereo not drawn) | 81.4% (active) |
| Cc1cc(Br)ccc1-n1[nH]c(C)c(C=Nc2cccc3nsnc23)c1=O | 39.7% |
| C=CCN1C(=O)N(/C=C/C)c2cccc3cccc1c23 | -14.9% |
| Cn1cc2ccc(N)cc2n1 | -18.5% |
| COc1ccc(NCc2ccc([N+](=O)[O-])s2)c(OC)c1 | 87% (active) |
| Cc1ccc(NC(=S)Nc2cccc3ccccc23)cc1F | 3.1% |
| N#Cc1c(-c2cccc(Br)c2)cc(-c2ccco2)[nH]c1=O | 54% (active) |
| Nc1nnc(-c2cc3c(ccc4ccccc43)oc2=O)s1 | 46.1% (active) |
| Cc1ccc(S(=O)(=O)NNC(=S)Nc2c(Cl)cccc2Cl)cc1 | -0.4% |
| CCOC(=O)N1CCc2c(sc3c2c(=O)n(Cc2ccccc2)c(=O)n3CC(=O)NCCOC)C1 | 15.2% |
| CC1=NN(c2ccc(F)cc2)C(=O)C1C(c1cccc(O)c1)c1c(C)[nH]n(-c2ccc(F)cc2)c1=O (stereo not drawn) | 89.4% (active) |
| Cc1cc(C)cc(Oc2coc3c(CN(C)C)c(O)ccc3c2=O)c1 | 10.6% |
| COc1ccc(-n2c(NC(=O)c3ccco3)c(C#N)c3nc4ccccc4nc32)cc1 | 101% (active) |
| O=[N+]([O-])c1cc2c(cc1/C=N/n1c(-c3ccccn3)n[nH]c1=S)OCO2 | 82.5% (active) |
| N#Cc1sc2nc(-c3ccccc3)cc(-c3ccco3)c2c1N | 96.1% (active) |
| O=C(CNc1cccc2ccccc12)c1ccc([N+](=O)[O-])cc1 | 26.3% |
| O=S(=O)(Nc1ccc(O)c2ccccc12)c1cccs1 | 51.7% (active) |
| COc1ccc(NC(=S)Nc2cccc3ccccc23)cc1OC | 10.7% |
| O=C(NCc1ccccc1)Nc1cccn(Cc2c(F)cccc2Cl)c1=O | -15.7% |
| Cc1[nH][nH]c(=O)c1C(c1ccc(-c2ccccc2C(=O)O)o1)c1c(C)[nH][nH]c1=O | 66.6% (active) |
| Cc1c(C)c2cc(Cl)c(O)c(CN3CCN(C)CC3)c2oc1=O | -1% |
